# Assay outcomes as filed in PubChem BioAssay.
# Most compounds without a hit are left out; they make up all but 10% or so of the library.
# Gal4-VP16 FLuc: inhibits Gal4-VP16 luciferase reporter, ROR gamma counter-screen; Drosophila S2 Gal4-VP16 UAS-luciferase, luminescence, 20 h; Potency, µM (titrated, usually from 53.6 µM), without a hit: top-dose activity, negative = inhibition, usual class: inhibitors; 3.5% of 310,000 active;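 also: Gal4-VP16 expression switched on by copper sulfate through the metallothionein promoter; % is scaled to controls: 0 for no effect and ±100 for the full control effect; nearly all actives have a fitted effect of over 50% in size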
# MCF10A rerep: DNA re-replication induction in MCF 10a cells; MCF 10A DNA re-replication, Hoechst nuclear intensity, 48 h; Potency, µM (series often up to 46.1 µM), for inactives: at the top dose activity, positive = re-replication, actives largely listed as activators; 2.9% of 350,000 active; also: % of control where 0% means no effect; nearly all actives have a fitted effect of over 50% in size
# SW480 rerep: inducers of DNA re-replication in SW480 colon cancer cells | SW480 DNA re-replication, Hoechst DNA content imaging, 48 h | Potency, µM (series often up to 46.1 µM), for the others: at the highest dose re-replication activation, actives largely listed as activators | 1.8% of 340,000 active | AID 624297; also: % of control where 0% means no effect; nearly all actives have a fitted effect of over 55% in size
#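 250 cells/well; 23 nL cpd via pin tool; 48 hr, 37 C, 5% CO2; Hoechst 40 min; imager read of total nuclear intensity, ex 405/em 500-530 nm.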
# RORgamma inh: inhibitors of mouse ROR gamma transcriptional activity. P51450. Drosophila S2 Gal4-RORgamma UAS-luciferase reporter, 20 h. Potency, µM (titrated, usually from 53.6 µM), for the others: at the top dose activity change, negative = inhibition, most hits filed as inhibitors. 5.4% of 310,000 active. AID 2551; also: % is scaled to controls: 0 for no effect and ±100 for the full control effect; nearly all actives have a fitted effect of over 60% in size
# Target sequence (P51450 whole entry, looked up, the tested form may be a part): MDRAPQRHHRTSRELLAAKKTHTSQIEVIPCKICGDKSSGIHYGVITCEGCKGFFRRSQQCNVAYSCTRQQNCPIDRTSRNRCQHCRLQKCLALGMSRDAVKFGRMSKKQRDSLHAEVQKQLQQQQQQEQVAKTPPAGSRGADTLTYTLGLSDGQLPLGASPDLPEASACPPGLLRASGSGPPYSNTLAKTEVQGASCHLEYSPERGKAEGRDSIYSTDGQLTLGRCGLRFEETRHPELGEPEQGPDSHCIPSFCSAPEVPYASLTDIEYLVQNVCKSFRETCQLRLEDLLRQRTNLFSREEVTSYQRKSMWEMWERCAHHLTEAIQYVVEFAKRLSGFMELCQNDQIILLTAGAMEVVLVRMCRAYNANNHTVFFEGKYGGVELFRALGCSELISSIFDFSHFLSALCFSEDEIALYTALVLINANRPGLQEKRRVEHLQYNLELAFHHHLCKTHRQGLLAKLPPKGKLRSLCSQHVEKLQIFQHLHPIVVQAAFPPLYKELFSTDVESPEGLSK
#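 Luciferase reporter read in Schneider cells carrying Gal4-RORγ (mouse) and UAS-Photinus luciferase; cells given compound 1 h before 700 uM copper sulfate induction, then incubated 20 h at ambient temperature.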
# ELG1 repair inh: blocks ELG1-dependent DNA repair in HEK293T cells; HEK293T ELG1-luciferase reporter, luminescence, 16 h; DNA damage induced by 5-fluorouridine; Potency, µM (highest dose often 46.1 µM), without a hit: top-dose activity change, negative = inhibition, actives largely listed as inhibitors; AID 504467; 2.3% of 330,000 active; also: % is scaled to controls: 0 for no effect and ±100 for the full control effect; nearly all actives have a fitted effect of over 55% in size
#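 In this reporter screen, reduction of luminescence relative to DMSO vehicle indicated activity. Compounds and 5-fluorouridine were added together to 2,000 cells per well, incubated for 16 hr at 37 °C, then developed with ONE-Glo.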
# * marks the source's active call; other numbers are inactive results; ? = inconclusive; nt = no result shown; [ ] = dose if it differs, or a comment. Calls follow the shape of the dose curve; as a rule, active = well fitted curve in the direction sought with a large enough effect; inconclusive = small, poorly fitted or top-dose-only effect, or another doubt; inactive = no such curve, though single readings can be large; an effect the other way counts as inactive or inconclusive. Potency is read from the fitted curve at half-maximal effect.
SMILES,Gal4-VP16 FLuc,MCF10A rerep,SW480 rerep,RORgamma inh,ELG1 repair inh
COc1cccc(/C=C2\SC(=S)N(CCCC(=O)NC3=NCCS3)C2=O)c1,0.708µM*,-0.7%,-14.4%,0.562µM*,3.4%
COc1ccc(NC(=S)NCCc2c[nH]c3ccccc23)cc1,12.6µM*,?,5.4%,14.1µM*,-14.9%
COc1cccc(C(=O)Oc2c(Br)cc(Br)cc2/C=N/NC(=O)c2cc(C)[nH]n2)c1,22.4µM*,?,-2.2%,-16.1%,?
NC(=NCCc1c[nH]c2ccccc12)NC(=O)c1ccc(F)cc1,0.9%,0.0%,-2.0%,-4.9%,14.0%
O=C(COC(=O)c1ccc(F)c([N+](=O)[O-])c1)NC(=O)NCc1ccccc1,nt,20.6µM*,?,nt,?
O=C(N/N=C/c1cc2cc3c(cc2nc1Cl)OCCO3)c1ccccc1O,?,2.7%,?,?,0.2%
C=CCn1c(C)c(C(C)=O)c(N2CCN(C(c3ccccc3)c3ccccc3)CC2)nc1=S,?,-26.0%,9.6%,17.8µM*,?
CCOC(=O)c1c(C)oc2c1c1c(c3ccccc32)OCN(Cc2cccnc2)C1,7.94µM*,17.9%,-3.2%,1.78µM*,?
O=C(CNS(=O)(=O)c1ccc2ccccc2c1)NCCc1ccccn1,3.8%,-2.4%,0.3%,13.4%,-23.1%
Cc1cc(=O)oc2cc(OCC(=O)Nc3c(Cl)cccc3C(F)(F)F)ccc12,-6.0%,?,0.1%,-9.9%,?
O=S(=O)(Nc1nc2ccccc2nc1Cl)c1ccccc1,-16.6%,0.5%,5.2%,?,-5.5%
c1ccc(CNc2c3c(nc4ncnn24)CCCC3)nc1,-1.1%[0.365 µM],?,0.1%[9.22 µM],7.08µM*,?
Cc1cc(C)c2c3c(sc2n1)C(=O)N(Cc1ccccc1)CC(=O)N3,-10.1%,-0.3%,-12.0%,-7.5%,?
CCN(CC)c1ccc(/C=C/c2nc3ccccc3s2)cc1,7.08µM*,nt,nt,1.58µM*,?
O=C(CSc1nnnn1-c1ccccc1F)NNC(=O)c1ccco1,2.5%,?,-31.3%,14.3%,15.4%
O=C(COc1ccc2ccccc2c1)Nc1ccc(Br)cc1C(=O)O,?,9.2µM*,-3.1%,-25.1%,8.4%
COc1ccc(S(=O)(=O)Cc2ccc(C(=O)NC3CCCCCC3)o2)cc1,2.8%,17.0%,-12.6%,20.9%,?
CCCCC1S/C(=N/N=C/c2ccco2)NC1=O (centres undefined),2µM*,3.0%,5.4%,0.447µM*,10.7%
CCCCn1c(N)c(N(CCOC)C(=O)CCCc2cccs2)c(=O)[nH]c1=O,nt,-1.5%,5.1%,nt,13.6%
C1=C(c2ccccc2)Nc2ncnn2C1c1ccccc1 (centres undefined),nt,3.2%,12.4%[9.22 µM],nt,nt
O=[N+]([O-])c1cnc2nc(-c3ccncc3)nn2c1O,-12.9%,?,10.5%,-39.9%,7.5%
Nc1cccc2cccc([N+](=O)[O-])c12,nt,13.6%,0.6%,nt,nt
CC(C)C(OC(=O)c1cccc(S(=O)(=O)NCC(F)(F)F)c1)C(=O)NC(N)=O (centres undefined),?,-0.1%,-1.1%,22.2%,7.1%
COc1ccccc1/C=C1\CCCC2=C1Nc1nnnn1C2c1ccccc1OC (centres undefined),14.1µM*,?,?,?,-13.4%
CCOC(=O)Cc1csc(-n2sc3ccccc3c2=O)n1,?,?,20.4%,11.2µM*,?
SMILES,Gal4-VP16 FLuc,MCF10A rerep,SW480 rerep,RORgamma inh,ELG1 repair inh
O=[N+]([O-])c1ccccc1/C=C/C=N/Nc1nc(N2CCCCC2)nc(N2CCCCC2)n1,-7.6%,15.2%,-2.4%,11.2µM*,0.4%
C/C(=N/NC(=O)c1ccc2c(c1)OCO2)c1ccc(Br)s1,?,1.2%,-7.0%,2.82µM*,?
Cn1cc(CN(CCCN2CCOCC2)C(=S)Nc2cccc(Cl)c2)c2ccccc21,?,23.1µM*,16.4µM*,?,-23.4%
Cc1ccccc1-c1nc(-c2ccc(NC(=O)c3ccc4c(c3)OCO4)cc2)no1,?,?,8.9%,23.1%,?
O=C(c1cn(-c2ccccc2)nc1-c1ccc(Br)cc1)N1CCOCC1,4.5%,5.1%,23.1µM*,38.6%,-15.5%
CCOc1cc(/C=N/NC(=O)C2CC2)ccc1OC(C)C,1.2%,-0.6%,-4.2%,5.3%,-5.7%
c1ccc(Cc2nnc(Sc3ccccc3)c3ccccc23)cc1,?,?,14.6µM*,-34.3%,?
CC(C)=CCN1CCN(Cc2coc3ccc(C)cc3c2=O)CC1CCO (centres undefined),-4.0%,1.4%,-5.0%,-32.4%,1.9%
Fc1ccc(CNC(=S)Nc2cccc(C(F)(F)F)c2)cc1,?,23.2%,0.1%,?,?
Cc1ccc(NC(=O)c2nc[nH]c2C(=O)N2CCC(C)CC2)cc1,?,-34.7%,?,8.91µM*,-2.2%
Cc1csc(NC(=O)c2ccc(C(=O)Nc3nc(C)cs3)cc2)n1,2.7%,nt,nt,0.6%,?
COc1cc(C(=S)N2CCOCC2)ccc1OC(=O)c1ccccc1C,-7.4%,5.6%,18.4µM*,?,?
OCCCn1c(-c2ccccc2)n[nH]c1=S,-9.0%,-1.2%,-0.7%,-44.6%,?
CCCc1c(C)c(C#N)c2nc3ccccc3n2c1NCCCN1CCOCC1,-3.9%,4.8%,0.6%,-10.6%,?
COc1ccc(/C(C)=N/NC(=S)NCCc2ccccc2)c(O)c1,7.08µM*,?,10.6%,5.01µM*,?
CC(OC(=O)CNC(=O)C12CC3CC(CC(C3)C1)C2)C(=O)Nc1ccc(S(N)(=O)=O)cc1 (centres undefined),5.3%,-4.7%,0.8%,17.7%,0.4%
CSCCC(NC(=O)c1ccc(Cl)c([N+](=O)[O-])c1)C(=O)N1CCN(C/C=C/c2ccccc2)CC1 (centres undefined),nt,18.4µM*,1.6%,nt,-1.0%
Cc1cc2c(c(=O)o1)C(c1cccs1)C(C#N)=C(N)O2 (centres undefined),?,2.2%,2.9%,14.1µM*,-8.4%
COc1ccc(CNC(=O)NC2CCCCC2)cc1,?,3.66µM*,18.4µM*,0.3%,?
C#C[C@]1(O)CC[C@H]2[C@@H]3CCc4cc(O)ccc4[C@H]3CC[C@@]21C,-16.2%,18.4µM*,?,-11.2%,-14.2%
Cc1nn(-c2ccccc2)c(Cl)c1C(=O)N1CCN(c2ncnc3c2cnn3-c2ccccc2)CC1,?,?,?,-28.6%,7.31µM*
O=C(COc1ccccc1C(=O)NCc1ccccc1)Nc1ccccc1,nt,9.9%,-2.5%,nt,?
